Compound activity: PubChem BioAssay, National Center for Advancing Translational Sciences (NCATS)
ELG1 genotox: qHTS screen for small molecules that induce genotoxicity in human embryonic kidney (HEK293T) cells expressing luciferase-tagged ELG1. HEK293T ELG1-luciferase reporter, luminescence, 16 h. 330,000 tested, 1.3% active. Potency, µM (titrated, usually from 46 µM), for inactives: at the highest dose activity change, positive = activation, actives largely listed as activators; further: % of control where 0% means no effect; nearly all actives have a fitted effect of over 60% in size
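ELG1-luciferase HEK293T cells, 2,000/well; compound pinned in; 16 hr, 37 °C, 5% CO2; ONE-Glo, 30 min RT; luminescence on CCD imager.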
SMN2 splice enh: qHTS Assay for Enhancers of SMN2 Splice Variant Expression; HEK293 SMN2-luciferase splicing reporter, luminescence, 30-36 h; Potency, µM (titrated, usually from 46.1 µM), inactives show at the top dose activity change, positive = activation, usual class: activators; 210,000 tested, 2.8% active; AID 1458, 2008; further: % of control where 0% means no effect; nearly all actives have a fitted effect of over 55% in size
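HEK293 cells carry an SMN2 […]–luciferase reporter in which exon 7 inclusion puts luciferase in frame. Cells were plated 10-12 h before compound addition, then incubated 30-36 h at 37C. ONE-Glo luminescence was read; sodium butyrate at 4.5 mM final served as control.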
FLuc modulator: qHTS profiling assay for firefly luciferase inhibitor/activator using purifed enzyme and Km concentrations of substrates (counterscreen for miR-21 project); 360,000 tested, 6.9% active; Potency, µM (top dose mostly 57.5 µM), inactives show at the highest dose activity change, negative = inhibition, actives largely listed as inhibitors; Luciferin 4-monooxygenase (Photinus pyralis), P08659; purified FLuc, Km substrates, luminescence inhibition;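 further: plate controls were vehicle for no effect and reference inhibitor for full effect; nearly all actives have a fitted effect of over 55% in size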
Target sequence (P08659 whole entry, looked up): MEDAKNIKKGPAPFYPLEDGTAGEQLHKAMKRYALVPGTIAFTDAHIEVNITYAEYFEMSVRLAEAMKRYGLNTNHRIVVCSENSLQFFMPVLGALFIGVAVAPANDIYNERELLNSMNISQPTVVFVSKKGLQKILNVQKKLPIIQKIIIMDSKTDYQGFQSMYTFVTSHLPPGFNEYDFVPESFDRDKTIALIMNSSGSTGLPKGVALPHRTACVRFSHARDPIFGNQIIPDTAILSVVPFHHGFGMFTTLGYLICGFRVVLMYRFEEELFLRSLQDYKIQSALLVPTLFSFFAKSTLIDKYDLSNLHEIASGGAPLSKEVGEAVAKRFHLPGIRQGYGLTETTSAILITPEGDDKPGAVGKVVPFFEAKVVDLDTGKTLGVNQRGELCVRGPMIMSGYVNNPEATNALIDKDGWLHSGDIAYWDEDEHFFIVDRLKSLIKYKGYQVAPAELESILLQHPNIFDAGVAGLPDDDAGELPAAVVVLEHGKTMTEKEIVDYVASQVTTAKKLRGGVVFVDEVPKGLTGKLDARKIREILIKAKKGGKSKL
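Purified P. pyralis luciferase (10nM final) with 10uM D-luciferin and 10uM ATP (Km levels) in 50mM Tris acetate pH 7.5, 10mM Mg acetate, 0.01% Tween-20, 0.05% BSA; qHTS 6-point titration, ~60 µM downward; luminescence read.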
ELG1 DNA repair: qHTS screen for small molecules that inhibit ELG1-dependent DNA repair in human embryonic kidney (HEK293T) cells expressing luciferase-tagged ELG1; HEK293T ELG1-luciferase reporter, luminescence, 16 h; DNA damage induced by 5-fluorouridine; Potency, µM (highest dose often 46.1 µM), without a hit: at the top dose activity change, negative = inhibition, hits mostly inhibitors; 330,000 tested, 2.3% active; AID 504467, 2011; further: on the % scale 0 is the no-effect control and ±100 the full control effect; nearly all actives have a fitted effect of over 55% in size
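Reporter activity after DNA damage by 5-fluorouridine is monitored. Compound-treated cells incubate 16 hr at 37 °C, then ONE-Glo is added for 30 min before luminescence reading.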
Rab9 prom act: qHTS Assay for Rab9 Promoter Activators; AID 485297, 2010; Potency, µM (highest dose often 9.22 µM), without a hit: at the top dose activation, negative = inhibition, actives largely listed as activators; Huh7 Rab9 promoter-luciferase reporter, luminescence, 24 h; 320,000 tested, 2.8% active; further: % of control where 0% means no effect; nearly all actives have a fitted effect of over 60% in size
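Stable Rab9-luc Huh7, 1500 cells/well, 2 h settle; cmpd in DMSO, 24 h, 37 °C/5% CO2; luciferase reagent 10 min RT; luminescence.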
NPC1 prom act: qHTS Assay for NPC1 Promoter Activators; Huh7 NPC1 promoter luciferase reporter, 24 h; Potency, µM (top dose mostly 9.22 µM), without a hit: at the top dose activation, actives largely listed as activators; 320,000 tested, 2.4% active; AID 485313, 2010; further: % of control where 0% means no effect; nearly all actives have a fitted effect of over 60% in size
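Readout is luciferase luminescence, reflecting NPC1 promoter activation in stably transfected Huh7 cells after 24 h compound exposure at 37 °C in reduced-serum medium with 10% FBS.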
Active calls of the source: *; [ ] = dose if it differs, or a comment. Hits are enriched below; roughly 9.4% of the tested compounds scored in any of these assays. The call rests on the fitted dose curve; in most records, active means well fitted curve in the direction sought with a large enough effect; inconclusive means small, poorly fitted or top-dose-only effect, or another doubt; inactive means no such curve, though single readings can be large; an effect the other way counts as inactive or inconclusive. Potency means the concentration at half of the fitted maximal effect.

Results for CC(C)Cc1nc2ccc(N)cc2[nH]1 ?
ELG1 genotox: 3.3%; FLuc modulator: 5.6%; ELG1 DNA repair: -4.2%; Rab9 prom act: -6.7%; NPC1 prom act: -4.0%

How did O=C(Nc1ccc(F)c(Cl)c1)c1ccccc1 do in these assays?
ELG1 genotox: 11.6µM*; FLuc modulator: 10.7µM*; ELG1 DNA repair: inconclusive; Rab9 prom act: 1.78µM*; NPC1 prom act: 3.16µM*

What do the screens show for `Clc1cccc(CNc2cc(-c3ccccc3)nc3nncn23)c1`?
SMN2 splice enh: 0.9%; FLuc modulator: -1.3%

Results for CC(=O)c1cc2c(cc1NS(=O)(=O)c1ccccc1)OCO2 ?
ELG1 genotox: 16.4µM*; SMN2 splice enh: -16.6%; FLuc modulator: 3.4%; ELG1 DNA repair: inconclusive; Rab9 prom act: 20.1%; NPC1 prom act: 11.7%

What do the screens show for `CCS(=O)(=O)c1ccccc1C(=O)N1CCN(c2nc3ccccc3s2)CC1`?
FLuc modulator: -4.3%

Results for CCCN(CCC)S(=O)(=O)c1ccc(C(=O)N2CCn3c4c(c5cc(C)ccc53)CCCC42)cc1 (stereo not drawn) ?
SMN2 splice enh: -1.3%; FLuc modulator: inconclusive

How did CCN1CCN(C(c2cccc(Cl)c2)c2c(O)cc(C)n(CCOC)c2=O)CC1 (stereo not drawn) do in these assays?
FLuc modulator: -11.3%

What do the screens show for `Cc1nc(NC(=O)c2oc3ccccc3c2C)sc1C(=O)N(C)C`?
ELG1 genotox: inconclusive; SMN2 splice enh: 10µM*; FLuc modulator: 10.7µM*; ELG1 DNA repair: inconclusive; Rab9 prom act: 2.82µM*; NPC1 prom act: inconclusive

How did O=C(COC(=O)c1ccco1)Nc1ccc([N+](=O)[O-])cc1Cl do in these assays?
ELG1 genotox: 7.9%; FLuc modulator: -2.9%; ELG1 DNA repair: 15.2%; Rab9 prom act: -0.5%; NPC1 prom act: -2.4%

What do the screens show for `CN(C)Cc1nc(-c2cn(C)c3ccccc23)no1`?
SMN2 splice enh: -13.1%

What do the screens show for `CCC(=O)NCCc1sc2nc(-c3ccc(OC)cc3)nn2c1C`?
FLuc modulator: 19µM*

How did COc1ccc(-c2csc3ncnc(N4CCN(S(=O)(=O)c5cccs5)CC4)c23)cc1 do in these assays?
ELG1 genotox: -3.9%; FLuc modulator: -0.5%; ELG1 DNA repair: inconclusive; Rab9 prom act: 0.1%; NPC1 prom act: 0.2%

Results for CCN1CCN(c2oc(/C=C/c3ccc(OC)c(OC)c3)nc2C#N)CC1 ?
SMN2 splice enh: 0.2%; FLuc modulator: -1.2%

What do the screens show for `COc1cc(/C=C/C(=O)OCN2C(=O)c3ccccc3C2=O)ccc1OC(F)F`?
ELG1 genotox: 5.5%; FLuc modulator: 1.5%; ELG1 DNA repair: 1.7%; Rab9 prom act: -2.5%; NPC1 prom act: -1.1%

Results for O=C(Nc1ccc(N2CCOCC2)c([N+](=O)[O-])c1)c1ccco1 ?
ELG1 genotox: 7.1%; SMN2 splice enh: 12.6µM*; FLuc modulator: 16.9µM*; ELG1 DNA repair: inconclusive; Rab9 prom act: inconclusive; NPC1 prom act: 26.0%

Results for CCC1CCc2sc(C(=O)NNC(=O)c3ccncc3)cc2C1 (stereo not drawn) ?
ELG1 genotox: -0.5%; FLuc modulator: 16.9µM*; ELG1 DNA repair: 4.5%; Rab9 prom act: -4.1%; NPC1 prom act: 1.0%

Results for COc1cccc(C(=O)Nc2ccc3c(c2)C(=O)N(CCC(=O)O)C3=O)c1 ?
ELG1 genotox: 1.5%; SMN2 splice enh: 8.8%; FLuc modulator: 16.9µM*; ELG1 DNA repair: 9.7%; Rab9 prom act: -11.2%; NPC1 prom act: -9.6%

Results for CCn1c(SCC(=O)Nc2ccc(N3CCOCC3)cc2)nnc1-c1ccc(OC)cc1 ?
ELG1 genotox: -5.7%; SMN2 splice enh: -12.3%; FLuc modulator: 15.1µM*; ELG1 DNA repair: -22.6%; Rab9 prom act: -2.7%; NPC1 prom act: -2.4%

How did COc1cc2c(cc1OC)C(NC(=O)C(F)(F)F)CNC2=O (stereo not drawn) do in these assays?
ELG1 genotox: -14.8%; SMN2 splice enh: -17.5%; FLuc modulator: 0.1%; ELG1 DNA repair: 11.6µM*; Rab9 prom act: -8.7%; NPC1 prom act: -3.3%

How did COc1cccc(CNC(=O)CN(c2cc(C)cc(C)c2)S(=O)(=O)c2c(C)noc2C)c1 do in these assays?
ELG1 genotox: -9.8%; SMN2 splice enh: 11.0%; FLuc modulator: 2.8%; ELG1 DNA repair: -21.3%; Rab9 prom act: 3.55µM*; NPC1 prom act: -0.6%

What do the screens show for `CCc1ccc(-c2nc(-c3ccncc3)no2)cc1`?
ELG1 genotox: 0.731µM*; SMN2 splice enh: 7.94µM*; FLuc modulator: 0.675µM*; ELG1 DNA repair: inconclusive; Rab9 prom act: inconclusive; NPC1 prom act: 0.355µM*

How did CCN(Cc1ccccc1)C(=O)c1cnn(-c2ccc(F)cc2)c1-n1cccc1 do in these assays?
FLuc modulator: -1.9%

What do the screens show for `C[C@@](N)(C(=O)O)[C@@H]1C[C@@H]1C(=O)O`?
SMN2 splice enh: -9.8%

What do the screens show for `NC(=O)N/N=C/c1cccc(C(F)(F)F)c1`?
ELG1 genotox: 2.0%; FLuc modulator: 2.3%; ELG1 DNA repair: -10.6%; Rab9 prom act: 3.8%; NPC1 prom act: -1.1%

What do the screens show for `CN(C1CCCCC1)S(=O)(=O)c1ccc2c(c1)c(=O)c(C(=O)NCc1ccccc1Cl)cn2C`?
SMN2 splice enh: -12.1%; FLuc modulator: 1.7%

What do the screens show for `O=C(/C=C/c1ccccc1)Nc1cccc(C(=O)O)c1`?
ELG1 genotox: -14.7%; FLuc modulator: 0.0675µM*; ELG1 DNA repair: inconclusive; Rab9 prom act: inconclusive; NPC1 prom act: inconclusive

How did COCc1cc(C)nc2sc3c(c12)NC(c1ccccc1C(=O)O)N(c1cccc(C(F)(F)F)c1)C3=O (stereo not drawn) do in these assays?
SMN2 splice enh: -6.1%; FLuc modulator: inconclusive

Results for CCCCOc1cccc(C(=O)N(Cc2sccc2C)C2CCS(=O)(=O)C2)c1 (stereo not drawn) ?
SMN2 splice enh: -25.6%; FLuc modulator: -7.9%

How did COc1ccc2[nH]c3c(NCCCOC(C)C)ncnc3c2c1 do in these assays?
ELG1 genotox: inconclusive; FLuc modulator: 6.01µM*; ELG1 DNA repair: inconclusive; Rab9 prom act: 0.794µM*; NPC1 prom act: 1.78µM*
